aSyn 5UTR act: Activators via SNCA 5'UTR binding, MLPCN; alpha-synuclein 5'UTR reporter, activators screen; activity score, % (tested at 7.5 µM), hits read low; 300,000 compounds, 7.1% hits; in the data active = activity score below about -60%
* marks the source's active call; other numbers are inactive results. Only a sample is shown.

SMILES	aSyn 5UTR act
COc1ccc(OC(=O)Nc2ccccc2)cc1	-92*
Cc1ccc2nc(NC(=O)COC(=O)c3ccncc3)sc2c1	-118*
COc1cc(OC)cc(C(=O)Nc2ccc3c(c2)OCCO3)c1	-123*
Cc1nnc(SCc2ccc(F)cc2)s1	-69*
CNS(=O)(=O)c1cc2c3c(cccc3c1)C(=O)NC2=O	71
Cc1ccc(/C=N/Nc2ccccn2)s1	-149*
Nc1c(C(=O)c2ccco2)oc2ccccc12	-113*
COc1ccc(Oc2nccc(-c3ccccc3)c2C#N)cc1	-185*
O=C(Nc1nc2ccc(Cl)cc2s1)[C@@H]1CCCN1C(=O)c1cccs1	-92*
COc1ccc(OCCn2c(=O)sc3ccccc32)cc1	-142*
Cc1ccc(Nc2nc(COC(=O)C3CC3)cs2)cc1	-105*
CCOc1ccc(-c2nc(CSc3nnc(N)s3)cs2)cc1	-90*
Cn1cccc1C(=O)OCC(=O)Nc1ccc2c(c1)CCC2	-138*
CCc1ccc(Nc2ncnc3nc[nH]c23)cc1	-70*
CCOC(=O)C1(Cc2cccc(OC)c2)CCCN(C(=O)CNC(C)=O)C1 (configuration not stated)	-115*
Cc1ccc(NC(=O)c2ccc(C(C)(C)C)cc2)cc1[N+](=O)[O-]	-159*
Fc1cc2[nH]c(=S)[nH]c2cc1Cl	42
COc1ccc(C(=O)Nc2ccc3c(c2)OCCO3)cc1Br	-255*
CCC(C)(C)NC(=O)/C=C/c1cnc2ccccc2n1	-122*
CCOn1c(=O)c(-c2cc3ccccc3o2)[n+]([O-])c2ccccc21	-117*
Nc1n[nH]c(N)c1N=Nc1ccc2c(c1)OCO2	-229*
Cc1ccc2nc(-c3ccc(NC(=O)CN4CCN(C(=O)c5ccco5)CC4)cc3)sc2c1	-177*
CC1CCCCC1NC(=O)c1cc2c(=O)n3ccccc3nc2n1C (configuration not stated)	-66*
Cc1cc2ncc(-c3ccc(Cl)cc3)c(N)n2n1	-117*
O=C(NCC(O)c1ccccc1)c1ccc(Cl)c(S(=O)(=O)N2CCCC2)c1 (configuration not stated)	-96*
SMILES	aSyn 5UTR act
N=c1oc2ccccc2cc1-c1nc(-c2ccc(Cl)cc2)cs1	-82*
CCn1c(C)cc(/C=C2/SC(=S)NC2=O)c1C	-67*
CCOC(=O)Cc1csc(NC(=O)c2ccco2)n1	-162*
CCc1ccc(NC(=S)N2CCCCCCC2)cc1	-123*
COc1ccccc1OCCCOc1ccc([N+](=O)[O-])cc1Cl	-119*
Cc1ccc(NC(=O)Nc2ccc(Cl)c(Cl)c2)nc1	-90*
Cc1nc2ccc(NC(=O)Cc3ccccc3F)cc2s1	-175*
COc1ccc(/C=N\NC(=O)C2CCCC2)cc1Br	-95*
O=C(Cn1cc(C(F)(F)F)ccc1=O)NCc1ccc(F)cc1	-75*
Cc1cc(=O)oc2cc(NC(=O)c3ccccc3OC(F)F)ccc12	-114*
Cc1ccn2cc(-c3cnoc3C)nc2c1	-97*
COC(=O)C1CCCCN1C(=O)c1ccc2oc(Cc3ccccc3)nc2c1 (configuration not stated)	-88*
CC(CNS(=O)(=O)c1cc(Cl)ccc1Cl)CN(C)C (configuration not stated)	-159*
CC(=O)Nc1nc(COc2ccc3ccccc3c2)cs1	-148*
Cc1cccc(Nc2nc(N)nc(CSC(=S)N3CCOCC3)n2)c1	-108*
c1ccc(-c2csc(-c3cccnc3)n2)cc1	-78*
Cc1ccc(Nc2nc(N)nc(CC#N)n2)cc1	-118*
CCCNC1=C(N(C(C)=O)c2cccc(F)c2)C(=O)c2ccccc2C1=O	92
COc1ccc(-c2nc(-c3ccc(O)cc3O)cs2)cc1OC	-94*
c1ccc(-c2nnc(N3CCOCC3)nc2-c2ccccc2)cc1	-73*
CC(C)N=C1NN=C(c2ccc(Cl)c(Cl)c2)CS1	-228*
Cc1ccccc1COc1ccc(/C=C(\C#N)C(N)=O)cc1	-105*
Cc1ccc(C(=O)/C=C2\NCC(C)NC2=O)cc1 (configuration not stated)	59
O=C(NCC1CCCO1)c1c(O)c2ccccc2[nH]c1=O (configuration not stated)	-140*
O=C(Nc1nc2c(cc3c4c(cccc42)CC3)s1)c1ccccc1Cl	-65*
SMILES	aSyn 5UTR act
CCCc1ccc2oc(C(=O)N3CCCC3)c(C)c2c1	-179*
Cc1cccc(-n2ncc3c(NCc4ccccn4)ncnc32)c1	-113*
CCOCC(=O)Nc1ccc(Br)c(C)c1	-120*
COc1cccc(Nc2ncnc3ccccc23)c1	-123*
CCN(CC)CCNC(=O)/C(=C/c1cn(C)c2ccccc12)NC(=O)c1ccc(OC)c(OC)c1	-64*
COc1cc(C(=O)N/N=C(\C)c2ccccn2)cc(OC)c1OC	109
N#Cc1c(-c2ccccc2)c(-c2ccccc2)nn(CC(=O)NNC(=O)Nc2ccccc2)c1=O	-92*
NC(=O)c1sc2nc(-c3cccnc3)ccc2c1N	-102*
O=C(CN1C(=O)S/C(=C\c2ccc(O)cc2)C1=O)c1ccccc1	-157*
Brc1ccc(-c2nc(-c3cccnc3)no2)o1	-164*
COc1ccc(-c2ncc(CN3CCN(CCC(C)C)C(CCO)C3)cn2)cc1 (configuration not stated)	-111*
Cc1ccccc1NC(=O)Nc1ccc(C(F)(F)F)cc1	-100*
N#C/C(=C\c1ccc(N2CCCCC2)o1)C(=O)Nc1cccc(Br)c1	-178*
Cc1ccccc1-c1noc(C2CCCCC2)n1	-71*
Cc1cccc(OCCn2nnc3ccccc32)c1C	-180*
CCOc1ccc(C(=O)Nc2nnc(S(=O)(=O)N(C)Cc3ccco3)s2)cc1	-139*
O=C(Nc1nnc(-c2ccc3c(c2)CCCC3)o1)C1CCCCC1	-84*
CC(=O)Nc1nc2ccc(NC(=O)c3ccco3)cc2s1	-77*
Cc1ccc(-c2noc(CSc3ccccc3)n2)cc1	-84*
c1ccc(-c2csc(NC3CCCCC3)n2)cc1	-92*
Cn1c(/C(C#N)=C(\O)c2ccc(Cl)s2)nc2ccccc21	-80*
CCc1cc2c(=O)[nH]c(-c3ccccn3)nc2s1	59
O=C(NC1CCCCC1)c1cc2ccccc2cc1O	-81*
c1ccc(-c2nc3nc4ccccc4nc3n2Cc2ccco2)cc1	-106*
COc1cccc(/C=N/Nc2nc(Nc3ccc([N+](=O)[O-])cc3)nc(N3CCCC3)n2)c1O	65
SMILES	aSyn 5UTR act
Cc1ccc(N2CN=C3SCC(=O)N3C2)cc1C	-121*
CCOc1ccc(Nc2nc(N)nc(CCl)n2)cc1	96
O=[N+]([O-])c1ccc(NCCOc2ccccc2Cl)nc1	-74*
Cc1ccc(-c2nnc(/C=C/c3ccccc3)o2)cc1	-136*
COc1ccc(NC(=O)c2cc([N+](=O)[O-])ccc2O)cc1	85
Cc1ccc(N=C2NC(=O)/C(=C\c3ccco3)S2)cc1	-74*
CCOC(=O)c1cnc(NCc2ccccc2)nc1C	-73*
COc1ccc(CN2CCN(c3nc4ccccc4s3)CC2)cc1	-69*
NS(=O)(=O)c1ccc(N=Nc2ccc(O)c3ncccc23)cc1	64
COC(=O)c1sc(NC(=S)NC(=O)c2cccc(C)c2)nc1C	-144*
COc1cc2sc3ccc(-c4ccc(N(C)C)nc4)cc3c(=O)c2cc1OC	-141*
CCc1ccc(/C=C2/C(=O)N(C)C(=S)N2CC(=O)OC)s1	-81*
Cc1nn(-c2ccccc2)c(C)c1C(=O)NCCc1ccccc1	-82*
